Assay outcomes: PubChem, National Center for Advancing Translational Sciences (NCATS)
Sampled rows, rich in hits. Any-hit rate of the full collection: about 2.7%.
IP6K1 inh: inhibitors of human IP6K1; IP6K1 kinase, ADP-Glo luminescence, 2 h; stronger effect = lower value; activity change, % (series mostly up to about 58 µM); 0.81% of 140,000 active; AID 1645851; in the data active = activity change below about -25%; note: % is set by controls: 0 for no effect and ±100 for the full control effect
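ADP-Glo luminescence measures ADP made by human IP6K1 during a 2 h RT reaction with ATP/IP6 (mix at 1.3 mM/130 uM); top library doses 57.5 and 19.1 uM final.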
KDM5B inhibitor: blocks human KDM5B histone demethylase activity. Q9UGL1. KDM5B demethylase, FDH-coupled NADH fluorescence (FDH is formaldehyde dehydrogenase). Potency, µM (top dose mostly 57.7 µM), usual class: inhibitors. 2.6% of 220,000 active; active = well fitted inhibition curve with a large enough effect; inconclusive = small, poorly fitted or top-dose-only effect; inactive = no such curve, though single readings can be large or run the other way; note: potency is the fitted concentration of half-maximal effect; 0% is about no effect; nearly all actives have a fitted effect of over 70% in size
Target sequence (Q9UGL1 whole entry, looked up): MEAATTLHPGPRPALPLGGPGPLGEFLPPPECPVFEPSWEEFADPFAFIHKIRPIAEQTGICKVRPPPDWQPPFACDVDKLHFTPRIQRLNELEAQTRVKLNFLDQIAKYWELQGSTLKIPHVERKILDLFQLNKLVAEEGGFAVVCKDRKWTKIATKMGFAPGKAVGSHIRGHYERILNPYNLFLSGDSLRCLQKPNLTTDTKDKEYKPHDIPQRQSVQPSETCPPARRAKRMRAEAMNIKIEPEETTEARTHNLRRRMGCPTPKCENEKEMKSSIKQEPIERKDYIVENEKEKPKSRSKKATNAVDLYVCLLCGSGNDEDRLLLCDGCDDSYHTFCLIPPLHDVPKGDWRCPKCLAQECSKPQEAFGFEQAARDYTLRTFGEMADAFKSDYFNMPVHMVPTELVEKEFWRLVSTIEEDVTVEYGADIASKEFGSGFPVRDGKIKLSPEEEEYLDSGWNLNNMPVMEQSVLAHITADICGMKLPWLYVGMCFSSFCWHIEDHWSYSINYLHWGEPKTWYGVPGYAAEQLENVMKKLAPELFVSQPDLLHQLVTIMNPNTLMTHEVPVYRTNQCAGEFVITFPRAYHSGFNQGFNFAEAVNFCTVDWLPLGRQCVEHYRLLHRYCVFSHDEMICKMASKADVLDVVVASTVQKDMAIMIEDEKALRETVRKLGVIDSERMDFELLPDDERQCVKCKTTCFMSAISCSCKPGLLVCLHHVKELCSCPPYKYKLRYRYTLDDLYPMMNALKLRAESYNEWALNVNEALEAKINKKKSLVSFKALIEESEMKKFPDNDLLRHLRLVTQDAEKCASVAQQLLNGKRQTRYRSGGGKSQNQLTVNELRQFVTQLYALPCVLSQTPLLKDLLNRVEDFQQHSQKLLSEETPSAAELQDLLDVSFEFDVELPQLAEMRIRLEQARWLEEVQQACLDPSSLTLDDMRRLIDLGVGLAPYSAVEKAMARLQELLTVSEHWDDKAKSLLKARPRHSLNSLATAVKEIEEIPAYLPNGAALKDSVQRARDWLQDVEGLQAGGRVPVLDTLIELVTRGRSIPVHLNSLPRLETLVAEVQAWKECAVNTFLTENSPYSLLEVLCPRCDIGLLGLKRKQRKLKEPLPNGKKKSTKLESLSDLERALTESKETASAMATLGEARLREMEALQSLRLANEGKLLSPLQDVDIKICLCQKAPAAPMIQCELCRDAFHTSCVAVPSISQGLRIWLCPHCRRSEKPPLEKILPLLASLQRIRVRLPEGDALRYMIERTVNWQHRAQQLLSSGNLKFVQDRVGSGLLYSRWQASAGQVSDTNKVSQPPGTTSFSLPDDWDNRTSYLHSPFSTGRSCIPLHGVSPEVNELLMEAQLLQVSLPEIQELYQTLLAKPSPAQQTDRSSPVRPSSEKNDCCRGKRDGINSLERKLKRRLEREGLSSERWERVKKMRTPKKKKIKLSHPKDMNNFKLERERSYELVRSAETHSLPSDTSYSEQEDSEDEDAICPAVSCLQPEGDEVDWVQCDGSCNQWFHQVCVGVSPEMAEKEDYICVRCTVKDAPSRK
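Measured: NADH fluorescence change, 30 min, RT. System: KDM5BΔAP 200 nM final, H3K4me3 peptide, α-KG, Fe(II), ascorbate, NAD⁺ plus FDH, pH 7.5 HEPES. Compounds: titrated, 10 min pre-incubation with enzyme.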
Numbers without * were called inactive; i = inactive; ? = inconclusive; / = no result given.

SMILES	IP6K1 inh	KDM5B inhibitor
COc1ccc(Cc2nnc(SCC(=O)Nc3ccccc3Cl)n2C)cc1	/	i
O=C(NCc1nnc2c(-c3nc(C4CC4)no3)cccn12)c1cc(Cl)ccc1F	-1	28µM*
COc1ccc(-c2ccc3nnc(CNC(=O)c4cc(Cl)ccc4F)n3n2)cc1	-13	28µM*
COc1ccc(-c2cc(C(=O)NC3CC3)c3c(C4CCNC4)nn(C)c3n2)cc1 (stereo unspecified)	-2	79µM*
COc1ccc(C(=O)NCc2nnc3c(-c4nc(C5CC5)no4)cccn23)c(C)c1	12	i
CC(C)NC(=O)N1CCCC(c2nn(C)c(=O)n2Cc2ccccc2)C1 (stereo unspecified)	27	/
O=C(/C(=C\c1ccc(Br)cc1)c1nc2ccccc2o1)c1ccccc1	/	i
O=C(N[C@H]1CCN2C(=O)c3cc(-c4cccs4)ccc3NC(=O)[C@H]12)C1CCCC1	-5	40µM*
COCCNC(=O)c1ccc2c(c1)N(C)C(CC(=O)NC(C)(C)CO)CO2 (stereo unspecified)	2	32µM*
Cn1cccc1C(=O)N1CC(Oc2cccc(-c3nc(-c4ccccc4)no3)c2)C1	0	32µM*
Cc1nn(-c2ccc(F)cc2)c(C)c1CNC(=O)C1NCCc2[nH]cnc21 (stereo unspecified)	0	13µM*
Cc1ccc2c(c1)cc(C(=O)N1CCc3ccccc3C1)n2C	/	i
O=C(NCC(F)(F)F)c1cc(C2CC2)nc2onc(C3CCCNC3)c12 (stereo unspecified)	7	?
COc1cc2c(cc1OC)C(C[C@H]1CN(C(=O)Nc3ccc(F)cc3)CC[C@H]1CC(=O)O)=NCC2	-7	28µM*
Cc1cc(C)c(CNC(=O)c2cc(-c3ccnn3C)cc3c2OCCN3C(C)C)c(=O)[nH]1	-16	35µM*
COc1ccc(CN2CCCCC23Cc2ccccc2CNC3=O)c(OC)c1 (stereo unspecified)	-13	i
Cc1cnc(NC(=O)Cc2ccc(OCc3c(C)noc3C)cc2)s1	/	i
COC(=O)N/N=C/c1cc(N=Nc2ccccc2)ccc1O	/	i
COc1cc2c(cc1OC)CN(Cc1cc(=O)c(OCc3c(Cl)cccc3Cl)co1)CC2	/	i
COc1ccc(C2(C(=O)N[C@H]3COC[C@H]3Cc3cc(C)no3)CCCC2)cc1	1	i
COc1cccc(N2CCN(c3nc(C(=O)NCc4ccco4)cs3)CC2)c1	8	i
COc1ccc(Nc2ccnc(N3CCC(NC(=O)Cc4ccc(C(F)(F)F)cc4)CC3)n2)cc1	-4	/
O=C(C1CCN(Cc2ccccc2-c2cccnc2)CC1)N1CCOCC1	7	/
CN1CCN(c2nc3c(c(=O)[nH]2)CCN(Cc2ccc4[nH]ccc4c2)CC3)CC1	2	i
CCCC(=O)NNC(=S)NC1CC1	/	i
SMILES	IP6K1 inh	KDM5B inhibitor
N#Cc1cccc(-c2cn3c(n2)N(C(=O)CC2CCCC2)CCC3)c1	15	20µM*
CN(C)C(=O)c1nc(-c2ccc(S(C)(=O)=O)cc2)c2ccccn12	-17	i
COc1ccc(C(=O)N2CCC3(CC2)CC(=O)c2ccccc2O3)cc1	10	32µM*
Cc1nn(CC(=O)NCc2ccc(F)cc2F)c(=O)c2nc(-c3ccccc3)sc12	-3	32µM*
CCc1ccc(C(=O)N2CCCC(c3noc(-c4cc5c(=O)[nH]c(C)cn5n4)n3)C2)cc1 (stereo unspecified)	2	25µM*
COc1ccc(-n2cnc3cc(C(=O)N4CCCCC4)ccc3c2=O)cc1Cl	/	i
COc1ccc(Cl)cc1-c1ccc2c(c1)C(=O)N1CCN(C(=O)c3ccccc3)C[C@@H]1C(=O)N2	-4	22µM*
Cc1cc(C)n(Cc2ccc(C(=O)NCC3Cn4cccc4CN3Cc3ccccc3)o2)n1 (stereo unspecified)	-18	32µM*
CNC(=O)c1ccc(-c2ccc(OC)nn2)cc1	-3	/
CC(=O)NCC(=O)NC1CC(C)(C)Cc2nc(N(C)Cc3ccccc3)ncc21 (stereo unspecified)	30	32µM*
COc1ccc(CC(=O)N[C@@H]2CN(c3ccncn3)C[C@H]2CO)cc1	0	i
Cc1ccc(NS(=O)(=O)c2ccc(Cl)cc2)cc1S(=O)(=O)N(C)C	/	i
COc1cccc(-c2cn3c(n2)N(C(=O)Cc2ccsc2)CCC3)c1	4	i
C=CCNC(=O)C(NC(=O)c1cccc(OC)c1)C1CCN(C(=O)c2ccc(F)cc2)CC1 (stereo unspecified)	7	i
COc1ccc(-c2cc(C(=O)NCc3c(C)cc(C)[nH]c3=O)c3c(c2)N(C)CCO3)cn1	-20	35µM*
COc1cccc(-c2ccc(CN3CCCC(NC(=O)c4ccccn4)C3)cc2)c1 (stereo unspecified)	-3	/
COc1ccccc1CCC(=O)NCc1nnc2ccc(-c3ccc(C)c(C)c3)nn12	-18	?
COC(=O)c1ccc([C@H]2Nc3ccc(S(=O)(=O)Nc4cccc(C)c4)cc3[C@H]3C=CC[C@H]32)cc1	6	?
O=C(NCc1nnc2c(-c3nc(C4CC4)no3)cccn12)c1ccc(F)cc1	3	22µM*
Cc1sc2nc(SCc3c(F)cccc3Cl)n(CCCN3CCOCC3)c(=O)c2c1C	/	i
CCCCn1c(=O)[nH]c(=O)c2c1ncn2CCC(C)C	/	i
C[S+](=O)([O-])CCn1ncc2cc(OCc3cccc(-c4ccc(F)cc4)c3)ccc21	-3	35µM*
CCc1nc2ccc(C(=O)NCc3cccc(Br)c3)cc2nc1CC	10	?
Cc1ccc(-c2cccc(CN3CCCC3C(=O)NCc3cccc(C(F)(F)F)c3)c2)cc1Cl (stereo unspecified)	10	/
CC(NC(=O)c1cccnc1)c1ccc(C(F)(F)F)cc1 (stereo unspecified)	/	i
SMILES	IP6K1 inh	KDM5B inhibitor
Cc1ccc(Nc2ccc(N3CCN(S(=O)(=O)c4ccc(C)cc4)CC3)nn2)cc1	/	i
O=C1CC2(CCN(S(=O)(=O)c3ccccc3)CC2)Oc2cc(Cl)ccc21	-13	i
CCOC1CCOC2(CCN(C(=O)c3cccs3)CC2)C1 (stereo unspecified)	1	/
COc1ccccc1-c1cccc(C(=O)N2CCN([S+](=O)([O-])c3ccccc3)CC2)c1	-6	/
CCOC(=O)C1C(=O)C=C(c2ccc(C)cc2)CC1c1ccc(Cl)cc1 (stereo unspecified)	/	i
CCn1ccc2c(CN3CCC4(CCCN(CCOC)C4=O)C3)cccc21 (stereo unspecified)	0	28µM*
CCNC(=O)c1ccc2c(c1)C1(CCCN(C)C1)CN2C (stereo unspecified)	-10	32µM*
O=C(Cc1cccs1)N1CCC2(CC1)N=C(c1ccc(Cl)cc1)NO2	-6	25µM*
O=C(CCn1ccc2cc(S(=O)(=O)N3CCCCC3)ccc21)NCCN1CCCCCC1	/	i
COCc1ccc2c(c1)c(OC(C)(C)C(=O)N1CC(O)C1)nn2Cc1ccccc1	-9	?
O=C(NC1CCCN(Cc2ccc(-c3cncnc3)cc2)C1)c1ccc(C(F)(F)F)cc1 (stereo unspecified)	2	/
Cc1cc(C)cc(C(=O)NCc2nnc3c(-c4nc(C(C)C)no4)cccn23)c1	8	22µM*
Cc1ccc(C(=O)NC2CCN(Cc3cccc(-c4cccc(C)c4)c3)CC2)cc1	-3	/
COc1ccc(NC(=O)c2ccc3c(c2)NC(C)(CNc2ccccc2)CO3)cn1 (stereo unspecified)	5	i
CCCn1cc(-c2ccnc(NC3CCN(Cc4ccccn4)CC3)n2)c(C)n1	9	28µM*
COc1ccc(-c2coc3c(C)c(OCCN4CCC(C)CC4)ccc3c2=O)cc1	/	i
COCCn1c(N2CCN(C)CC2)nc2c1c(=O)n(C)c(=O)n2C	/	i
CCOc1cc(/C=C/c2nc3ccccc3o2)ccc1OC	/	i
Cc1nn(-c2ccccc2)c2c1C(C1CC1)N(C1CN(C(=O)C(C)(C)C)C1)C2=O (stereo unspecified)	5	/
Cc1ccc(C(=O)NCCNC(=O)c2ccc(-c3cncnc3)cc2)cc1	23	/
